DT40 TDP1 CPT – qHTS for Inhibitors of human tyrosyl-DNA phosphodiesterase 1 (TDP1): qHTS in cells in presence of CPT; chicken DT40 Tdp1-/-;hTDP1 cells + 20 nM CPT, ATP luminescence, 48 h; Potency, µM (top dose mostly 46.2 µM), inactives show at the top dose activity change, negative = growth inhibition, actives largely listed as inhibitors; actives 12% (n = 420,000); also: potency is read from the fitted curve at half-maximal effect; % is scaled to controls: 0 for no effect and ±100 for the full control effect; nearly all actives have a fitted effect of over 55% in size
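Cell growth measured by CellTiter-Glo luminescence after a minimum 48 h, 37 C compound exposure with 20 nM CPT in Tdp1-knockout DT40 cells stably expressing hTDP1, seeded 400/well; qHTS titration format.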
SW480 rereplic – A quantitative high throughput screen for small molecules that induce DNA re-replication in SW480 colon adenocarcinoma cells; SW480 DNA re-replication, Hoechst DNA content imaging, 48 h; Potency, µM (doses to about 46.1 µM), for inactives: at the top dose re-replication activation, hits mostly activators; actives 1.8% (n = 340,000); also: potency is read from the fitted curve at half-maximal effect; % of control where 0% means no effect; nearly all actives have a fitted effect of over 55% in size
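SW480 cells exposed to compounds for 48 hr at 37 C, 5% CO2, then Hoechst-stained 40 min. Nuclear DNA content imaged by fluorescence scanning (405 nm excitation, 500-530 nm emission); re-replication scored as increased high-intensity nuclei.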
MCF10A rerep – A quantitative high throughput screen for small molecules that induce DNA re-replication in MCF 10a normal breast cells. MCF 10A DNA re-replication, Hoechst nuclear intensity, 48 h. Potency, µM (series often up to 46.1 µM), for the others: top-dose activity, positive = re-replication, most hits filed as activators. actives 2.9% (n = 350,000). AID 624296, 2012; also: potency is read from the fitted curve at half-maximal effect; % of control where 0% means no effect; nearly all actives have a fitted effect of over 50% in size
IL1B secr inh – qHTS for Inhibitors of Inflammasome Signaling: IL-1-beta AlphaLISA Primary Screen; THP-1 LPS/ATP IL-1B secretion, AlphaLISA, 16 h; active compounds read low; actives 4.7% (n = 360,000); activity change, % at 57.5 µM; AID 743279, 2014; in the data active = activity change below about -50%; inconclusive = mostly about -30% to -49%; also: % is scaled to controls: 0 for no effect and ±100 for the full control effect
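THP-1 cells pretreated 1 hr with compounds (up to 57.5 uM final), then stimulated with LPS (250 ng/mL final) plus ATP (1.25 mM final); secreted IL-1B measured by AlphaLISA after 16 hr, decreased signal indicating inhibition.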
Chronic BCR inh – qHTS Assay to Find Inhibitors of Chronic Active B-Cell Receptor Signaling; ABC-DLBCL IkBa-CBG/CBR reporter, luminescence ratio, 4 h; Potency, µM (highest dose often 46.1 µM), inactives show at the top dose activity change, negative = inhibition, most hits filed as inhibitors; actives 0.05% (n = 340,000); active = well fitted inhibition curve with a large enough effect in the signal ratio, with a control signal flat, not every such curve was filed as active; inconclusive = small, poorly fitted or top-dose-only effect, or effect the other way, or a change in a side signal; the % refers to the signal ratio;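 also: potency is read from the fitted curve at half-maximal effect; plate controls were basal doxycycline-induced cells for no effect and cells given 10 µM MG132 for full effect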
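TMD8 human ABC-DLBCL cells with doxycycline-inducible IκBα–green luciferase fusion and unfused red luciferase, in 0.5% FBS medium; compounds up to 46 uM, 4 h at 37C. Green/red luminescence ratio, filter-overlap corrected, fitted to concentration-response curves.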
DT40 TDP1 no CPT – qHTS for Inhibitors of human tyrosyl-DNA phosphodiesterase 1 (TDP1): qHTS in cells in absence of CPT | DT40 Tdp1-/- hTDP1 cells, no CPT, ATP luminescence, 48 h | Potency, µM (highest dose often 46.2 µM), without a hit: at the highest dose activity change, negative = growth inhibition, usual class: inhibitors | actives 15% (n = 420,000) | AID 686978, 2013; also: potency is read from the fitted curve at half-maximal effect; % is scaled to controls: 0 for no effect and ±100 for the full control effect; nearly all actives have a fitted effect of over 55% in size
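Chicken DT40 Tdp1-/- cells stably complemented with human TDP1 were seeded at 400 cells/well with DMSO in place of 20 nM camptothecin. After compound pinning, cells grew at least 48 hr at 37 °C; viability read by CellTiter-Glo luminescence.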
An asterisk follows results filed as active; ? = inconclusive; / = not tested or not shown; ! = not confirmed by another sample; [ ] = remark or other dose. This is a sample that favours compounds with a hit; in the whole collection about 19% have one here. Unless noted, calls follow the shape of the dose curve; as a rule, active = well fitted curve in the direction sought with a large enough effect; inconclusive = small, poorly fitted or top-dose-only effect, or another doubt; inactive = no such curve, though single readings can be large; an effect the other way counts as inactive or inconclusive.

SMILES	DT40 TDP1 CPT	SW480 rereplic	MCF10A rerep	IL1B secr inh	Chronic BCR inh	DT40 TDP1 no CPT
CC(C)[C@H](NC(=O)c1ccc(Cl)cc1Cl)C(=O)NNC(=O)c1ccco1	-4.7%	0.4%	-1.0%	6.4	0.6%	-14.1%
O=C(CN1C(=O)NC2(CCCC2)C1=O)NNC(=O)c1ccc(F)cc1	7.2%	-114.4%	-21.5%	4.0	1.6%	-17.5%
CC(C)c1ccc(S(=O)(=O)NC2CCS(=O)(=O)C2)cc1 (configuration not stated)	-10.7%	1.3%	0.7%	12.0	2.1%	?
COC(=O)C(Cc1ccc(O)cc1)NC(=O)Cn1cc(C)c(=O)[nH]c1=O (configuration not stated)	-1.1%	1.0%	4.7%	11.3	/	-3.1%
C[C@H]1CN([C@@H](C)CO)S(=O)(=O)c2ccc(Br)cc2O[C@@H]1CN(C)Cc1cccc(F)c1	16.4µM*	/	/	-26.5	/	16.4µM*
CCN(c1ccccc1)S(=O)(=O)c1ccc(C(=O)N2CCCC(C(F)(F)F)C2)cc1 (configuration not stated)	8.2µM*	?	26.4%	1.6	1.5%	23.1µM*
CCN(CC)CCN(Cc1cc2cccc(C)c2[nH]c1=O)C(=S)Nc1ccccc1	?	-2.0%	1.4%	-80.1*	8.9%	?
CCCCC(=O)N1C(C)CCC1C (configuration not stated)	8.2%	/	/	-6.8	/	2.8%
CC(C)(C)n1ncc2c(=O)n(CC(=O)NCc3ccc(F)cc3)cnc21	6.51µM*	?	?	36.9	-25.5%	8.2µM*
O=C(O)CN1C(=O)C(=O)N(Cc2ccc(C(F)(F)F)cc2)C1=O	3.9%	17.7%	-3.1%	10.4	3.5%	15.4%
CN(Cc1ccccc1OCCO)CC1CCCN(CCc2ccc(Cl)cc2)C1 (configuration not stated)	?	7.5%	?	-61.4*	-17.5%	?
COCCN(C(=O)CCc1ccccc1OC)c1nnc(-c2cccnc2)s1	?	-27.8%	-4.0%	-9.0	-27.2%	?
COCc1cc(C)nc2sc3c(c12)NC(c1ccccc1C(=O)O)N(c1cccc(C(F)(F)F)c1)C3=O (configuration not stated)	29.1µM*	/	/	/	/	?
COc1ccc(-c2nc(N)nc(C(F)(F)F)c2-c2ccccc2OC)c(O)c1	?	-6.5%	12.2%	13.8	-5.5%	23.1µM*
Cc1cccc(CCn2c(=O)c3ccccc3n(Cc3ccccc3C)c2=O)c1	14.6µM*	/	/	/	/	16.4µM*
C=C(C1=CCN(S(=O)C(C)(C)C)[C@@H]1CCO)c1ccccc1 (some centres not stated)	7.31µM*	-6.2%	11.5%	-0.5	/	23.1µM*
COc1ccccc1CNC(=O)c1cc(C2CC2)nc2c1cnn2C(C)C	?	8.9%	?	2.7	1.3%	?
CCN(CC)CCOc1ccc(C(O)(Cc2ccc(Cl)cc2)c2ccc(C)cc2)cc1 (configuration not stated)	2.99µM*	?	9.44µM*	/	/	4.73µM*
CC(=O)c1ccc(N2CCN(C(=O)C3CCN(S(=O)(=O)c4cccs4)CC3)CC2)cc1	?	-3.5%	?	15.9	9.3%	13µM*
CCOc1ccc(-c2noc(CCC(=O)NC3CCCCC3)n2)cc1OC	1.6%	-3.1%	-2.8%	-20.5	-12.3%	-12.9%
COc1ccccc1N1CCN(Cc2cc(Br)c(O)c3ncccc23)CC1	6.51µM*	5.17µM*	?	69.6	?	9.2µM*
CCOc1cc(CNC(=O)CSc2n[nH]c(-c3ccccc3)n2)cc(OCC)c1OCC	20.6µM*	/	/	/	/	?
COc1ccc(S(=O)(=O)N2CCOCC2)cc1NC(=O)CC(C)c1ccccc1 (configuration not stated)	-25.4%	-8.7%	-1.6%	-6.8	-1.0%	20.6µM*
C[C@]12CCC(=O)C=C1CC[C@@H]1[C@@H]2[C@@H](O)C[C@@]2(C)[C@H]1CC[C@]2(O)C(=O)CO	-20.2%	-4.1%	7.1%	-58.1*!	?	?
OC(C[n+]1ccccc1Cl)c1ccccc1 (configuration not stated)	-8.6%	/	/	/	/	-21.0%
SMILES	DT40 TDP1 CPT	SW480 rereplic	MCF10A rerep	IL1B secr inh	Chronic BCR inh	DT40 TDP1 no CPT
COC(=O)Nc1ccc(S(=O)(=O)N2CCCCC2C(=O)O)cc1 (configuration not stated)	-0.4%	?	-11.9%	14.0	1.5%	11.3%
COc1ccccc1/C=C/C(=O)Nc1ccc2c(c1)OCCO2	8.2µM*	16.4µM*	13µM*	-58.1*	?	10.3µM*
O=Cc1ccc(/C=C2/C=Cc3ccccc32)cc1	?	/	/	/	/	-18.1%
CC1CCN(S(=O)(=O)c2cnc[nH]2)CC1	10.9%	-0.5%	-2.3%	5.7	1.8%	1.5%
Cc1ccc(S(=O)(=O)NCc2cccc([N+](=O)[O-])c2)cc1	-19.8%	/	/	-8.0	/	?
CCCCNc1c(-c2cccc(SC(C)CC)c2)nc2ccc(Cl)cn12 (configuration not stated)	16.4µM*	-5.9%	?	-1.6	2.5%	14.6µM*
CCN(CC(=O)Nc1ccc(NC(C)=O)cc1)C(=O)c1cc(-c2ccccc2Cl)nc2ccccc12	?	13.2%	15.6%	-6.0	/	14.6µM*
COc1cccc(NC(=O)Cn2c(=O)n(Cc3ccccc3)c(=O)c3c2c2cc(C)ccc2n3C)c1	?	/	/	/	/	3.66µM*
Cc1noc(C)c1C(=O)OCC(=O)c1cc(C)n(Cc2ccccc2Cl)c1C	20.6µM*	1.1%	3.2%	23.9	?	14.6µM*
CC(C)NC(=O)c1ccc2c(c1)N(CC(=O)N1CCCC1)C(=O)C(C)(C)O2	16.2%	-5.5%	2.1%	43.6	?	3.3%
NC1=NC(=O)/C(=C/c2ccc(Cl)cc2Cl)S1	29.7%	3.8%	?	-0.5	?	-3.6%
COC(=O)C1=CN(c2ccc(Oc3ccccc3)cc2)C(N)=C(C#N)C1c1cccc(F)c1 (configuration not stated)	?	/	/	-0.1	/	8.2µM*
CC[n+]1oc(-c2ccccc2)cc1C	5.2%	-16.1%	-8.2%	7.8	-4.4%	-24.1%
CC1(C)Cc2c(sc3nc(SCC(=O)NCc4ccco4)n(-c4ccccc4)c(=O)c23)CS1	2.5%	-1.1%[9.22 µM]	7.08µM*	9.3	3.0%	-21.0%
